In PubChem BioAssay (EPA / NIEHS):
“And” between values parts separate entries of the source, which are not always exact repeats. Identical values can stand only once. Records with an inconclusive call do not appear. The source holds several records for some structures; these can differ, active in one and inactive in another. The source made the active and inactive calls. The calls were made as follows, unless noted: active = hit-call score of the fitted dose curve at least 0.9, where 1 is the maximum; inactive = score below 0.9.

Tests used:
[1] = BSK_4H_Eotaxin3: BioMAP Diversity Plus: 4H Assay for Eotaxin 3 Biomarker Activity (AID 2283000); details: primary human endothelial cells (HUVEC); actives raise or lower the signal;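 also: CCL26 protein level quantified by ELISA in parallel with SRB cytotoxicity check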
Summary of the method: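 Chemicals were added to human umbilical vein endothelium cultures, and Eotaxin-3 was quantified by ELISA at 24 h. Values were derived by bidirectional fitting with DMSO serving as negative control and activity baseline.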

[2] = target: human Peroxisome Proliferator-activated Receptor alpha (PPARa), PPARA (gene 5465) (UniProt Q07869); experiment: ATG_PPARa_TRANS: Attagene TRANS-FACTORIAL HepG2 Assay for human Peroxisome Proliferator-activated Receptor alpha (PPARa) (AID 2283001; active = hit-call score of the fitted dose curve at least 0.9, where 1 is the maximum)
Chain of human Peroxisome Proliferator-activated Receptor alpha (PPARa), PPARA (gene 5465) (Q07869 whole entry, looked up, the tested form may be a part): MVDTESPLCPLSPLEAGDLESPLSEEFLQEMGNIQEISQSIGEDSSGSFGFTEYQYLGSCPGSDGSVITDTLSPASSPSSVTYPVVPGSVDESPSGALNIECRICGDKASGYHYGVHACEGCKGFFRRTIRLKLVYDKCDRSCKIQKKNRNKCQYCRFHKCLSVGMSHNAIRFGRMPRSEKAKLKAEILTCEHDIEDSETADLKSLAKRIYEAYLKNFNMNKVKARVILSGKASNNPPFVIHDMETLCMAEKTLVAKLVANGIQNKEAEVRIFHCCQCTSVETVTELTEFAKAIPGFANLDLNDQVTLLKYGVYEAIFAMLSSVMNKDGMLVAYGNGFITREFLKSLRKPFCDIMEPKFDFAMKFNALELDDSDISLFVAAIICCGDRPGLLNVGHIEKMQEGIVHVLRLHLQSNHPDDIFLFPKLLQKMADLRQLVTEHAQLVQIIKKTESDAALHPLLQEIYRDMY
Summary of the method: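 HepG2 cells transiently transfected with multiplexed GAL4-UAS reporter units and chimeric NR-Gal4 constructs were dosed for 24 h. Reporter mRNA was measured by RT-PCR with fluorescent labelling and capillary electrophoresis; gain of signal fitted against DMSO.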

[3] = read-out: Intercellular Adhesion Molecule 1 (ICAM1), ICAM1 (gene 3383); experiment: BSK_3C_ICAM1: BioMAP Diversity Plus: 3C Assay for Intercellular Adhesion Molecule 1 (ICAM1) Biomarker Activity (AID 2283003); details: primary human endothelial cells (HUVEC); actives raise or lower the signal
Summary of the method: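 Human vascular endothelial primary cells, 3C conditions, 24 h treatment. ICAM-1 by ELISA.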

[4] = BSK_3C_Proliferation: Cell Proliferation Assessment in the BioMAP Diversity Plus: 3C Assay (AID 2283006); details: primary human endothelial cells (HUVEC);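 as to AC50: potency may reflect either rise or fall in cell number versus DMSO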
Summary of the method: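 Proliferation of human vascular endothelial primary cells after 48 h dosing, quantified as SRB-stained protein at 560 nm relative to DMSO.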

[5] = target: Peroxisome proliferator-activated receptor gamma (Homo sapiens) (UniProt P37231); experiment: ATG_PPARg_TRANS: Attagene TRANS-FACTORIAL HepG2 Assay for human Peroxisome Proliferator-activated Receptor-gamma (PPARg) (AID 2283007; active = hit-call score of the fitted dose curve at least 0.9, where 1 is the maximum)
Chain of Peroxisome proliferator-activated receptor gamma (Homo sapiens) (P37231 whole entry, looked up, the tested form may be a part): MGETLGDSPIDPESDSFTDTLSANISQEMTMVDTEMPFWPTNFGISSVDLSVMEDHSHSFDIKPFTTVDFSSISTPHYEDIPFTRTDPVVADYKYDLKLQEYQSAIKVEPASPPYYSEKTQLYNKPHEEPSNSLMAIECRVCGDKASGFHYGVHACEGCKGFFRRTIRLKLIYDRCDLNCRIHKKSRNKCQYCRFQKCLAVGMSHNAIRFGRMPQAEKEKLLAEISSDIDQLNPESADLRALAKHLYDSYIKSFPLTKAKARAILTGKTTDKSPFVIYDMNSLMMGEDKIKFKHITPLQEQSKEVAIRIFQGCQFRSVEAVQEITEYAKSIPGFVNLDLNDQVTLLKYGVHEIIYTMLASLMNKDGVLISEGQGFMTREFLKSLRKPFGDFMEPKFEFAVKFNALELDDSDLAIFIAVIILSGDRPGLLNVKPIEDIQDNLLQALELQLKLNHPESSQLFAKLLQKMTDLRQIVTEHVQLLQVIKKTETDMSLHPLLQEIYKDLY
Summary of the method: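 HepG2 cells are transiently transfected with GAL4-UAS reporter units driven by chimeric NR-Gal4 fusions and dosed for 24 h. Reporter mRNA is quantified by RT-PCR, 6-FAM labelling, HpaI digestion and capillary electrophoresis. Induction is scored against DMSO.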

[6] = target: Nuclear receptor subfamily 1 group I member 2 (Homo sapiens) (UniProt O75469); experiment: ATG_PXR_TRANS: Attagene TRANS-FACTORIAL HepG2 Assay for human Pregnane X Receptor (PXR) (AID 2283008; active = hit-call score of the fitted dose curve at least 0.9, where 1 is the maximum)
Chain of Nuclear receptor subfamily 1 group I member 2 (Homo sapiens) (O75469 whole entry, looked up, the tested form may be a part): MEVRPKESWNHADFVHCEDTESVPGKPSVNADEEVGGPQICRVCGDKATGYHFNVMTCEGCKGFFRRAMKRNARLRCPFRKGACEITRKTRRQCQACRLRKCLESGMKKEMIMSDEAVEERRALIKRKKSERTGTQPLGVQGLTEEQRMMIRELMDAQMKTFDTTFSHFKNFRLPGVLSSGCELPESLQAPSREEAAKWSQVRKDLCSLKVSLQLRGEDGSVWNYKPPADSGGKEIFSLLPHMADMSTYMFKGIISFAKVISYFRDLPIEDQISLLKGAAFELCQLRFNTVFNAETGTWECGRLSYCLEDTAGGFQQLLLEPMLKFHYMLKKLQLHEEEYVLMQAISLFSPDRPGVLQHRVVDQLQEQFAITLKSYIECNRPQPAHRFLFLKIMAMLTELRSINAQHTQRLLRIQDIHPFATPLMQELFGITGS
Summary of the method: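 HepG2 cells transiently transfected with GAL4-UAS reporter units and PXR-Gal4 chimera, exposed 24 h. Reporter mRNA quantified by RT-PCR, fluorescent labelling, HpaI digestion and capillary electrophoresis; gain of signal vs DMSO.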

[7] = target: human Retinoic Acid Receptor gamma (RARg), RARG (gene 5916) (UniProt P13631); experiment: ATG_RARg_TRANS: Attagene TRANS-FACTORIAL HepG2 Assay for human Retinoic Acid Receptor gamma (RARg) (AID 2283009; active = hit-call score of the fitted dose curve at least 0.9, where 1 is the maximum)
Chain of human Retinoic Acid Receptor gamma (RARg), RARG (gene 5916) (P13631 whole entry, looked up, the tested form may be a part): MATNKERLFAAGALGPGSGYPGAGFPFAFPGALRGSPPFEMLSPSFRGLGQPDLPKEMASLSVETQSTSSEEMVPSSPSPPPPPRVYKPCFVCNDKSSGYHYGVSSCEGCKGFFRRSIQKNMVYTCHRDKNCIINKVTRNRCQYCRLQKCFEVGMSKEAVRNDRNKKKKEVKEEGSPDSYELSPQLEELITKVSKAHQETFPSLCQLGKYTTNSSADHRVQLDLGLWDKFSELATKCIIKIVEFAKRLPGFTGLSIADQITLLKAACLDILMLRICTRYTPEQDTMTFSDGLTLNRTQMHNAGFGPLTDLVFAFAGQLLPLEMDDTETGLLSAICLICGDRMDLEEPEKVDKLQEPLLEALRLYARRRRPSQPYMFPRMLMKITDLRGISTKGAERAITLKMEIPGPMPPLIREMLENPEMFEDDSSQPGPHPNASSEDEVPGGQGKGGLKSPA
Summary of the method: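 HepG2, RARg-GAL4 TRANS system, 24 h exposure; reporter mRNA by RT-PCR + CE fluorescence; increase over DMSO.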

[8] = target: human RAR-related Orphan Receptor beta (RORb), RORB (gene 6096) (UniProt Q92753); experiment: ATG_RORb_TRANS: Attagene TRANS-FACTORIAL HepG2 Assay for human RAR-related Orphan Receptor beta (RORb) (AID 2283010; active = hit-call score of the fitted dose curve at least 0.9, where 1 is the maximum)
Chain of human RAR-related Orphan Receptor beta (RORb), RORB (gene 6096) (Q92753 whole entry, looked up, the tested form may be a part): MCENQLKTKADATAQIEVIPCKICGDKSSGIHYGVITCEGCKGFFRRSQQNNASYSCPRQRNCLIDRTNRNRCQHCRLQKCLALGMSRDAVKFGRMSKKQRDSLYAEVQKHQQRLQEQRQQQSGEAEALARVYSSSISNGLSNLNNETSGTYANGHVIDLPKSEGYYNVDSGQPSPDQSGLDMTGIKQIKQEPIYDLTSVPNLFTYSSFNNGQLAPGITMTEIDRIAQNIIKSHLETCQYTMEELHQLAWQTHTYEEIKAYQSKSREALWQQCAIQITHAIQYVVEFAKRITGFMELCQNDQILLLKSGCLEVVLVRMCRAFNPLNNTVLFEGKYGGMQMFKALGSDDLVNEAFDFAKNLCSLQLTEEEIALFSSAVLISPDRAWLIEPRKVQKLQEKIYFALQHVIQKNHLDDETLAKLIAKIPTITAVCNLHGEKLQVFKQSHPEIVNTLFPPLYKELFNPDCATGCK
Summary of the method: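 In this TRANS-format test, human HepG2 cells express chimeric NR-Gal4 fusion proteins driving GAL4-UAS reporters. After 24 h dosing, reporter transcripts are measured by fluorescent RT-PCR/capillary electrophoresis, with DMSO as negative control.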

[9] = target: human RAR-related Orphan Receptor gamma (RORg), RORC (gene 6097) (UniProt P51449); experiment: ATG_RORg_TRANS: Attagene TRANS-FACTORIAL HepG2 Assay for human RAR-related Orphan Receptor gamma (RORg) (AID 2283011; active = hit-call score of the fitted dose curve at least 0.9, where 1 is the maximum)
Chain of human RAR-related Orphan Receptor gamma (RORg), RORC (gene 6097) (P51449 whole entry, looked up, the tested form may be a part): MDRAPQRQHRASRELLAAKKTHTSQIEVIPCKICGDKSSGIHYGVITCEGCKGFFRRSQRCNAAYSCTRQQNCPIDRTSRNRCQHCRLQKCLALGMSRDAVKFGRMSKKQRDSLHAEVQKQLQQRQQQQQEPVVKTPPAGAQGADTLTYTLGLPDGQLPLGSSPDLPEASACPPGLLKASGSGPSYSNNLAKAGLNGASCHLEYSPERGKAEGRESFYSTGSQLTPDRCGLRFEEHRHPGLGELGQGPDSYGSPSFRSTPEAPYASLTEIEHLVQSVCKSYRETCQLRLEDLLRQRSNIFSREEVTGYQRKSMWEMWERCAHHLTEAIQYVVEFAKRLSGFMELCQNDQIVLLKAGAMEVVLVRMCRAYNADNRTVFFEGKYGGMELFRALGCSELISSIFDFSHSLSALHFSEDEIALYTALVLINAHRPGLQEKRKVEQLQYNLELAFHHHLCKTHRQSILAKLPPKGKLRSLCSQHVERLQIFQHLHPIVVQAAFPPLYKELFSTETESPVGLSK
Summary of the method: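 First, HepG2 liver cells were transfected with GAL4-UAS-driven reporter constructs and the RORg-Gal4 fusion. Next, they were treated with chemical for 24 h. Finally, reporter mRNA was quantified by RT-PCR and capillary electrophoresis, with upward activity fitted against DMSO.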

[10] = read-out: E-selectin (Homo sapiens) (UniProt P16581); experiment: BSK_3C_Eselectin: BioMAP Diversity Plus: 3C Assay for Eselectin Biomarker Activity (AID 2283015); details: primary human endothelial cells (HUVEC); actives raise or lower the signal;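 also: cell surface E-selectin protein quantified by ELISA 24 h after dosing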
Summary of the method: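 ELISA read-out of E-selectin on endothelial monolayers after 24 h chemical treatment. Human umbilical vein primary cells served as the system, with DMSO defining baseline activity for bidirectional fitting.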

[11] = read-out: Interleukin-1 alpha (IL1a), IL1A (gene 3552); experiment: BSK_BE3C_IL1a: BioMAP Diversity Plus: BE3C Assay for Interleukin-1 alpha (IL1a) Biomarker Activity (AID 2283016); details: primary human bronchial epithelial cells; actives raise or lower the signal
Summary of the method: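 Cultures of primary human bronchial epithelial cells receive test chemical. After 24 h, IL-1a is quantified by ELISA, while parallel wells are fixed in TCA and SRB-stained for total protein. Changes in either direction are fitted relative to DMSO.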

[12] = read-out: Monocyte Chemoattractant Protein-1 (MCP1), CCL2 (gene 6347); experiment: BSK_3C_MCP1: BioMAP Diversity Plus: 3C Assay for Monocyte Chemoattractant Protein-1 (MCP1) Biomarker Activity (AID 2283017); details: primary human endothelial cells (HUVEC); actives raise or lower the signal
Summary of the method: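 ELISA read-out of MCP-1 from human umbilical vein endothelial cell cultures harvested 24 h post-dosing. Gain or loss of signal was fitted relative to DMSO.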

[13] = read-out: Monocyte Chemoattractant Protein-1 (MCP1), CCL2 (gene 6347); experiment: BSK_4H_MCP1: BioMAP Diversity Plus: 4H Assay for Monocyte Chemoattractant Protein-1 (MCP1) Biomarker Activity (AID 2283018); details: primary human endothelial cells (HUVEC); actives raise or lower the signal
Summary of the method: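 Readout: MCP-1 ELISA on compound-treated HUVEC, sampled 24 h post-dosing. Baseline and negative control DMSO; bidirectional fit. Overt toxicity checked alongside by sulforhodamine B protein staining at time of biomarker measurement.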

[14] = read-out: Human Leukocyte Antigen - DR isotype (HLADR), HLA-DRA (gene 3122); experiment: BSK_3C_HLADR: BioMAP Diversity Plus: 3C Assay for Human Leukocyte Antigen - DR isotype (HLADR) Biomarker Activity (AID 2283019); details: primary human endothelial cells (HUVEC); actives raise or lower the signal;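 also: ELISA of cell-surface HLA-DR on HUVEC 24 h after dosing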
Summary of the method: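 ELISA readout of surface HLA-DR on human umbilical vein endothelium, taken 24 h after chemical treatment. Gain- and loss-of-signal were both fitted relative to DMSO.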

[15] = read-out: Interleukin-8 (IL8), CXCL8 (gene 3576); experiment: BSK_3C_IL8: BioMAP Diversity Plus: 3C Assay for Interleukin-8 (IL8) Biomarker Activity (AID 2283020); details: primary human endothelial cells (HUVEC); actives raise or lower the signal
Summary of the method: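 Human vascular endothelial cells (umbilical vein) in the 3C system; IL-8 level detected by ELISA at 24 h post-dose, with DMSO as baseline.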

[16] = target: human Retinoid X Receptor beta (RXRb), RXRB (gene 6257) (UniProt P28702); experiment: ATG_RXRb_TRANS: Attagene TRANS-FACTORIAL HepG2 Assay for human Retinoid X Receptor beta (RXRb) (AID 2283013; active = hit-call score of the fitted dose curve at least 0.9, where 1 is the maximum)
Summary of the method: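 Multiplexed TRANS reporter assay in HepG2; 24 h dosing; reporter mRNA by RT-PCR/CE fluorescence; gain-of-signal relative to DMSO.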

[17] = target: human Thyroid Receptor alpha (THRa1), THRA (gene 7067) (UniProt P10827); experiment: ATG_THRa1_TRANS: Attagene TRANS-FACTORIAL HepG2 Assay for human Thyroid Receptor alpha (THRa1) (AID 2283014; active = hit-call score of the fitted dose curve at least 0.9, where 1 is the maximum)
Summary of the method: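 Reporter transcript induction, read by capillary electrophoresis of 6-FAM-labelled RT-PCR products, reflects activity of a transfected THRa1-Gal4 fusion in HepG2 liver cells. Cells were dosed for 24 h; activity was fitted in the positive direction against DMSO.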

[18] = target: human Peroxisome Proliferator-activated Receptor delta (PPARd), PPARD (gene 5467) (UniProt Q03181); experiment: ATG_PPARd_TRANS: Attagene TRANS-FACTORIAL HepG2 Assay for human Peroxisome Proliferator-activated Receptor delta (PPARd) (AID 2283002; active = hit-call score of the fitted dose curve at least 0.9, where 1 is the maximum)
Chain of human Peroxisome Proliferator-activated Receptor delta (PPARd), PPARD (gene 5467) (Q03181 whole entry, looked up, the tested form may be a part): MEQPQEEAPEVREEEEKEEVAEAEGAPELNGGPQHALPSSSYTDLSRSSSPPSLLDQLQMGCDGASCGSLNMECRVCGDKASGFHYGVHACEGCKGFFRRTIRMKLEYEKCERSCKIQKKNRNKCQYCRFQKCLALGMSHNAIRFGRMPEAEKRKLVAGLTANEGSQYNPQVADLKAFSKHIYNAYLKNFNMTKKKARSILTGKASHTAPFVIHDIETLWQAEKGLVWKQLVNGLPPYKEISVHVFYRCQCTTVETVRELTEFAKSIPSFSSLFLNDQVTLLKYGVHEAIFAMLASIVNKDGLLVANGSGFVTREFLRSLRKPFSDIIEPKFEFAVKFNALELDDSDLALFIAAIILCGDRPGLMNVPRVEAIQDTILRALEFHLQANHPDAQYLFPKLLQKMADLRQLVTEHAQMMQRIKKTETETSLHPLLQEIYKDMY
Summary of the method: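 HepG2 cells transiently transfected with multiplexed GAL4-UAS reporter units and exogenous chimeric NR-Gal4 proteins; 24 h compound exposure. Reporter mRNA measured by RT-PCR, 6-FAM labelling, HpaI digestion and capillary electrophoresis; gain of signal versus DMSO.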

[19] = target: human Retinoic Acid Receptor beta (RARb), RARB (gene 5915) (UniProt P10826); experiment: ATG_RARb_TRANS: Attagene TRANS-FACTORIAL HepG2 Assay for human Retinoic Acid Receptor beta (AID 2283004; active = hit-call score of the fitted dose curve at least 0.9, where 1 is the maximum)
Chain of human Retinoic Acid Receptor beta (RARb), RARB (gene 5915) (P10826 whole entry, looked up): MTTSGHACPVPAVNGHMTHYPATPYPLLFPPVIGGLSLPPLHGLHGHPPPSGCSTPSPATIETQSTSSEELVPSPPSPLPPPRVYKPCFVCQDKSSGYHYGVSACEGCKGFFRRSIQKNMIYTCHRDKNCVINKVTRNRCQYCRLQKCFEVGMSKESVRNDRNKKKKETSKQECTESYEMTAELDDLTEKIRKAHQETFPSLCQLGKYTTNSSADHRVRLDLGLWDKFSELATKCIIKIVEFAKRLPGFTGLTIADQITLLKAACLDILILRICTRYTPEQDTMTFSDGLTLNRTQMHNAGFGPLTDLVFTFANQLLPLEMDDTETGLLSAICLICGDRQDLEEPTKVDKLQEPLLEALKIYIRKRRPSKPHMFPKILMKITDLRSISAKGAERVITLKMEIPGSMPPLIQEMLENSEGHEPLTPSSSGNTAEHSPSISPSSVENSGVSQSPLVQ
Summary of the method: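 Transient transfection of HepG2 with multiple reporter units → chemical dosing, 24 h → total RNA isolation → RT with oligo(dT) → reporter-specific PCR, 6-FAM primer extension, HpaI digest → capillary electrophoresis. Positive direction vs DMSO control.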

[20] = target: Retinoic acid receptor RXR-alpha (Homo sapiens) (UniProt P19793); experiment: ATG_RXRa_TRANS: Attagene TRANS-FACTORIAL HepG2 Assay for human Retinoid X Receptor alpha (RXRa) (AID 2283012; active = hit-call score of the fitted dose curve at least 0.9, where 1 is the maximum)
Chain of Retinoic acid receptor RXR-alpha (Homo sapiens) (P19793 whole entry, looked up, the tested form may be a part): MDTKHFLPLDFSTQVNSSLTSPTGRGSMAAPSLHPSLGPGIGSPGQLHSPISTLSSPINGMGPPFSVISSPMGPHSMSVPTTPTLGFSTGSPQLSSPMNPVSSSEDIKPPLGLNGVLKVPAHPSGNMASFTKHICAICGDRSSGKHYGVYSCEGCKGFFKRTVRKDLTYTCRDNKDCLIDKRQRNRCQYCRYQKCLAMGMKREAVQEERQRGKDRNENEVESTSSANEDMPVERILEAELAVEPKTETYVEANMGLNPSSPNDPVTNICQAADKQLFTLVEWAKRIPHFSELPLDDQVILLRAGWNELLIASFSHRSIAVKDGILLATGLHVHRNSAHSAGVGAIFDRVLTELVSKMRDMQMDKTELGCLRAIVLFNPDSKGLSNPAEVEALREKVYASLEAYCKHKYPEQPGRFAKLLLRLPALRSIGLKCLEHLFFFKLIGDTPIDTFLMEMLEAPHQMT
Summary of the method: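 Cells (HepG2) carried transiently transfected GAL4-responsive reporter units. Following a 24 h chemical incubation, reporter mRNA induction was read via RT-PCR fragment analysis; DMSO served as negative control and baseline.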

Measured: AC50

Chain of E-selectin (Homo sapiens) (P16581 whole entry, looked up): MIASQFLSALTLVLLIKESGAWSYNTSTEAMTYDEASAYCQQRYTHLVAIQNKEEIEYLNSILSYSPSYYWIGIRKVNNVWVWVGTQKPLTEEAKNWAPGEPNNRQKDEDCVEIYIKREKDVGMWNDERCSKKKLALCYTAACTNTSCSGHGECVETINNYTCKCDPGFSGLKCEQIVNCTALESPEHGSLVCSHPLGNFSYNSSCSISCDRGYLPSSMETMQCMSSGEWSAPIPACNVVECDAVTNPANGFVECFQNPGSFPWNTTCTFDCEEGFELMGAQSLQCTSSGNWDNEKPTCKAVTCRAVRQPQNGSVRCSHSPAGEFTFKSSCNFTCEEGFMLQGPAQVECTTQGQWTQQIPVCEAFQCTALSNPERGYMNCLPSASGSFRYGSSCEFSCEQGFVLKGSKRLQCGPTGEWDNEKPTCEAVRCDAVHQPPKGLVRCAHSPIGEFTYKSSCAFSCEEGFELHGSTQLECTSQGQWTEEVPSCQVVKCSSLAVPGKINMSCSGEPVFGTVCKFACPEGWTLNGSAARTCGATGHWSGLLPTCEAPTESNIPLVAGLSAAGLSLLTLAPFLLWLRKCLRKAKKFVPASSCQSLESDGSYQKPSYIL

OCC(F)(F)C(F)(F)C(F)(F)C(F)F
inactive: [1] | [2] | [3] | [4] | [5] | [6] | [7] | [8] | [9] | [10] | [11] | [12] | [13] | [14] | [15]

OCC(F)(F)C(F)(F)C(F)(F)C(F)(F)C(F)(F)C(F)(F)F
active: [3] 46.4 µM | [4] 52.3 µM and 30 µM
inactive: [1] | [2] | [3] | [6] | [9] | [16] | [17] | [10] | [11] | [12] | [13] | [14] | [15]

O=C(O)C(F)(OC(F)(F)C(F)(OC(F)(F)C(F)(F)C(F)(F)F)C(F)(F)F)C(F)(F)F (stereo unspecified)
inactive: [1] | [18] | [3] | [19] | [4] | [5] | [6] | [7] | [8] | [20] | [10] | [11] | [12] | [13] | [14] | [15]
